The values that follow come from PubChem BioAssay (Tox21).

Unmarked numbers belong to inactive results. Records with an inconclusive call do not appear. Calls of active or inactive are those of the source. Unless noted, the call rests on the fitted dose curve; in most records, active means well fitted curve in the direction sought with a large enough effect in the repeat runs; inconclusive means weak or mixed curves; inactive means no such curve, though single readings can be large; an effect the other way counts as inactive or inconclusive.

The nature of test [1]: qHTS assay to identify small molecule agonists of the hypoxia (HIF-1) signaling pathway - cell viability counter screen (AID 1224844; calls by dose curve; further: nearly all actives have a fitted effect of over 50% in size). In outline:
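Multiplexed with the HRE beta-lactamase assay, this viability read used CellTiter-Glo luminescence (30 min, RT) on HRE-bla ME-180 cells treated 17 hrs with compounds in 0.5% dialyzed FBS medium.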
(In general: qHTS replaces the single test concentration by a dilution series.)

Test [2] can be described thus: qHTS assay to identify small molecule agonists of H2AX (AID 1224845; active means well fitted activation curve with a large enough effect in the signal ratio in the repeat runs, not every such curve was filed as active; the % refers to the signal ratio). In outline:
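Wild-type CHO-K1 cells, plated overnight, exposed 3hr at 37C to 15 concentrations (0.76% DMSO final). Lysed, then HTRF anti-pH2AX (S139) cryptate and anti-H2AX-d2 antibodies, 24 hr room temperature; 665/620 nm emission read.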

Test [3] in a line: qHTS assay to identify small molecule agonists of H2AX - cell viability counter screen (AID 1224847; calls by dose curve; further: top concentration of the series differs between compounds; nearly all actives have a fitted effect of over 30% in size). The procedure, abridged: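 For this counter screen, overnight-attached CHO-K1 cells received test compounds (15 concentrations, 0.76% DMSO final); 3 hr later at 37C, CellTiter-Glo reagent was added and luminescence recorded after 30 min at room temperature.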
Test [4] is described as follows: qHTS RealTime-Glo MT Cell Viability Assay in HepG2 cells - 24 hour (AID 1224867). Further: nearly all actives have a fitted effect of over 50% in size. In outline: (§1)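 Cells + NanoLuc/prosubstrate dispensed (600 cells/well) → 5 h at 37 C/5% CO2 → compounds in DMSO transferred → 40 h incubation at 37 C, luminescence read at 0, 8, 16, 24, 32, 40 h.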
A short description of test [5]: qHTS RealTime-Glo MT Cell Viability Assay in HEK293 cells - 32 hour (AID 1224868). Further: nearly all actives have a fitted effect of over 50% in size. Further: potency means the concentration at half of the fitted maximal effect. In outline: (§2)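 Tox21 10K qHTS, HEK293, 600 cells/well, RealTime-Glo reagent co-dispensed with cells; 5 h preincubation, compound by pintool, 37 C, luminescence at 0–40 h.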
The nature of test [6]: A CellTox Green Cytotoxicity Assay to monitor cytotoxicity in HEK293 cells - 0 hour (AID 1224869). Further: nearly all actives have a fitted effect of over 50% in size. In outline:
(§3)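 Seeding of HEK293 cells together with cytotoxicity dye preceded a 5 h incubation at 37 C/5% CO2. Test compounds in DMSO were then added and fluorescence monitored across 40 h.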

A short description of test [7]: qHTS RealTime-Glo MT Cell Viability Assay in HepG2 cells - 40 hour (AID 1224870). Further: nearly all actives have a fitted effect of over 50% in size. In outline:
(§4)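 HepG2 cells (600/well) mixed with RealTime-Glo MT reagent, settled 5 h at 37 C/5% CO2 before compound addition. Nonlytic NanoLuc luminescence from viable-cell prosubstrate reduction read repeatedly during 40 h treatment at 37 C.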

A short description of test [8]: A CellTox Green Cytotoxicity Assay to monitor cytotoxicity in HEK293 cells - 40 hour (AID 1224871). Further: nearly all actives have a fitted effect of over 45% in size. In outline: as §3
Test [9] is described as follows: qHTS RealTime-Glo MT Cell Viability Assay in HEK293 cells - 16 hour (AID 1224872). The procedure, abridged: as §2
Test [10] is described as follows: qHTS RealTime-Glo MT Cell Viability Assay in HepG2 cells - 8 hour (AID 1224873). Further: nearly all actives have a fitted effect of over 55% in size. The procedure, abridged: as §4
The nature of test [11]: qHTS RealTime-Glo MT Cell Viability Assay in HEK293 cells - 40 hour (AID 1224874). Further: nearly all actives have a fitted effect of over 50% in size. Particulars: RealTime-Glo luminescence; max response: stronger effect = lower value. In outline: (§5)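 Tox21 screen in HEK293 using RealTime-Glo MT chemistry, with cells and reagent co-dispensed. Luminescence proportional to viable cell number was captured at intervals during 40 h compound exposure at 37 C.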

Test [12] can be described thus: A CellTox Green Cytotoxicity Assay to monitor cytotoxicity in HEK293 cells - 24 hour (AID 1224875). Further: nearly all actives have a fitted effect of over 45% in size. In outline: as §3
Test [13] in a line: qHTS RealTime-Glo MT Cell Viability Assay in HepG2 cells - 32 hour (AID 1224877). Further: nearly all actives have a fitted effect of over 55% in size. The procedure, abridged: as §1
Test [14] in a line: A CellTox Green Cytotoxicity Assay to monitor cytotoxicity in HepG2 cells - 24 hour (AID 1224878). Further: nearly all actives have a fitted effect of over 45% in size. The procedure, abridged: (§6)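 Nonlytic assay: viable cells exclude the dye, so fluorescence scales with cell death. HepG2 at 600 cells/well, compounds added after 5 h, signal read across 40 h.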
Test [15] can be described thus: A CellTox Green Cytotoxicity Assay to monitor cytotoxicity in HepG2 cells - 40 hour (AID 1224879). Further: nearly all actives have a fitted effect of over 40% in size. In outline: as §6
Test [16] in a line: qHTS RealTime-Glo MT Cell Viability Assay in HEK293 cells - 0 hour (AID 1224880). Further: top concentration of the series differs between compounds; nearly all actives have a fitted effect of over 45% in size. In outline:
as §5

Test [17] in a line: A CellTox Green Cytotoxicity Assay to monitor cytotoxicity in HepG2 cells - 16 hour (AID 1224876). Further: nearly all actives have a fitted effect of over 45% in size. The procedure, abridged: as §6
A short description of test [18]: qHTS assay to identify small molecule agonists of the estrogen related receptor (ERR) signaling pathway from Tox21 library (AID 1224849; calls by dose curve; further: nearly all actives have a fitted effect of over 15% in size). The note with it: ERR reporter cell line, ONE-Glo luciferase, 18 h; at 92.4 µM (top of the series) unless noted. The procedure, abridged:
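Six hours post-seeding at 37 C/5% CO2, ERR cells receive DMSO-solubilised compounds; after 18 h at 37 C, ONE-Glo reagent is applied and luminescence recorded.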

A short description of test [19]: qHTS assay to identify small molecule antagonists of the estrogen related receptor (ERR) signaling pathway from Tox21 library (AID 1224848). Further: nearly all actives have a fitted effect of over 50% in size. In outline: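 Luminescent reporter read-out (ONE-Glo) from NTP's ERR cell line after 18 h treatment at 37 C with DMSO-dissolved Tox21 compounds; cells pre-plated 6 h beforehand at 2,000 per well.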
On the % scale 0 is the no-effect control and ±100 the full control effect.

For `CN1CCC(OC(c2ccccc2)c2ccccc2)CC1`, the Potency entry in test [1], in test [2], in [3], in test [4], in test [5] and in test [6] was “inactive” in each case. Besides, the Potency result in test [7], in test [8], in [9], in test [10], in [12] and in test [13] was “inactive” each time. In addition, the Potency result in test [14], in test [15] and in test [16] was “inactive” throughout. Besides, the max response in test [11] is -5.84%.

With `NC1CCN(c2nc3c(cc2F)c(=O)c(C(=O)O)cn3-c2ccc(F)cc2F)C1` (centres undefined), the Potency result in test [1], in [2], in test [3], in test [4], in test [5] and in [6] was “inactive” each time. Also, the Potency entry in [7], in [8], in test [9], in test [10], in test [12] and in [17] was “inactive” each time. For the same molecule, the Potency entry in [13], in test [14], in [15] and in test [16] was “inactive” in each case. The max response in test [11] is -1.98%.

With `C=CC[N+]1([C@H]2C[C@H]3[C@@H]4CC[C@H]5C[C@H](OC(C)=O)[C@@H](N6CCCCC6)C[C@]5(C)[C@H]4CC[C@]3(C)[C@H]2OC(=O)CC)CCCCC1`, the Potency entry in [1], in test [2], in [3], in test [4], in test [5] and in test [6] was “inactive” each time. In addition, the Potency result in [7], in [8], in test [9], in test [10], in [12] and in test [17] was “inactive” in each case. The Potency entry in test [13], in [14], in [15] and in test [16] was “inactive” each time. Also, in [18], the activity change, positive = activation is -0.214% [at 42.5 µM]. In addition, the max response in [11] is -20.7%.

`N#CCCNCCC#N`: the Potency entry in test [1], in [2], in test [3], in test [4], in test [5] and in test [6] was “inactive” in each case. The Potency result in test [7], in [8], in [9], in test [10], in test [12] and in test [17] was “inactive” each time. Also, the Potency entry in test [13], in test [14], in [15] and in test [16] was “inactive” in each case. Further, the max response in [11] is 6.76%.

On to `OC(CCN1CCCCC1)(c1ccccc1)C1CCCCC1` (centres undefined), for which the Potency result in [1], in [2], in test [19], in test [4], in test [6] and in test [7] was “inactive” throughout. In addition, the Potency result in test [8], in test [9], in [10], in test [12], in [17] and in test [13] was “inactive” throughout. Moreover, the Potency result in test [14], in test [15] and in test [16] was “inactive” in each case. Further, the activity change, positive = activation in [18] was 2.3% [at 42.5 µM]. Also, the max response in test [11] was -21.9%.

As for `O=C(Nc1ccccc1)OCC(CN1CCCCC1)OC(=O)Nc1ccccc1` (centres undefined), the Potency result in [1], in [2], in test [3], in test [4], in [6] and in test [8] was “inactive” in each case. The Potency entry in [10], in test [12], in [17], in [13] and in test [16] was “inactive” in each case. Besides, in test [5], the Potency is 21.3 µM (active).

Regarding `CCCCC(CC)(CO)CO`, the Potency entry in [1], in [2], in test [3], in test [4], in test [5] and in test [6] was “inactive” each time. Also, the Potency result in test [7], in [8], in [9], in test [10], in test [12] and in [17] was “inactive” in each case. For the same molecule, the Potency entry in test [13], in test [14], in test [15] and in [16] was “inactive” throughout. Further, the max response in [11] is -0.853%.
